According to PubChem BioAssay (NCI):
Compounds without any hit were thinned out: in the full panel of roughly 83,000, 20% have a hit.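 Each cell line was grown in a 96-well plate and treated with one concentration of compound for 48 hours. Values below 10 were considered active.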 A number with no mark means an inactive call. Calls of active or inactive are those of the source.

Tests used:
Assay in all cases: NCI-60 one-dose screen, 48 h (100 = growth as untreated, 0 = no growth, -100 = all killed)
Conditions in all cases: 10 µM unless noted
[1] = system: DU-145 prostate
[2] = system: K-562 leukemia
[3] = system: MALME-3M melanoma
[4] = system: MDA-MB-231 breast
[5] = system: RXF 393 renal
[6] = system: SF-268 CNS
[7] = system: SF-295 CNS
[8] = system: SF-539 CNS
[9] = system: UACC-257 melanoma
[10] = system: HCT-15 colon
[11] = system: HT29 colon
[12] = system: SNB-75 CNS
[13] = system: SNB-19 CNS
[14] = system: U251 CNS
[15] = system: PC-3 prostate
[16] = system: SK-MEL-5 melanoma
[17] = system: UACC-62 melanoma
[18] = system: LOX IMVI melanoma
[19] = system: SK-MEL-28 melanoma
[20] = system: M14 melanoma

Q: For `COc1ccc(-c2cc(-c3ccc(Cl)cc3)c(C#N)c(=O)n2CCCCCC(=O)Nc2ccccc2N)cc1`, which growth [1] is on record?
A: Its growth is 49.8%.

Q: And the growth [2]?
A: The growth was 15%.

Q: And the growth [3]?
A: Its growth is 39%.

Q: And the growth [4]?
A: Its growth is 55.6%.

Q: What about the growth [5] of the same compound?
A: Its growth is 29.8%.

Q: And the growth [6]?
A: The growth was 75.9%.

Q: What about the growth [7] of the same compound?
A: Its growth is -19.5% (active).

Q: What about the growth [8] of the same compound?
A: The growth was 60%.

Q: What about the growth [9] of the same compound?
A: Its growth is 23.4%.

Q: And the growth [10]?
A: Its growth is 23.1%.

Q: And the growth [11]?
A: The growth was 14.8%.

Q: And the growth [12]?
A: Its growth is -6.08% (active).

Q: And the growth [13]?
A: The growth was 70.7%.

Q: And the growth [14]?
A: The growth was 48.8%.

Q: What about the growth [15] of the same compound?
A: The growth was 39.5%.

Q: What about the growth [16] of the same compound?
A: Its growth is -79.7% (active).

Q: And the growth [17]?
A: The growth was 4.17% (active).

Q: What about the growth [18] of the same compound?
A: Its growth is -54.2% (active).

Q: And the growth [19]?
A: The growth was 60.5%.

Q: How did the growth [1] turn out when `COc1ccc(CNC(=O)[C@H](O)[C@@H](N)Cc2ccccc2)cc1` was run?
A: The growth was 113%.

Q: What about the growth [2] of the same compound?
A: Its growth is 98.4%.

Q: What about the growth [3] of the same compound?
A: The growth was 108%.

Q: What about the growth [4] of the same compound?
A: The growth was 100%.

Q: What about the growth [5] of the same compound?
A: Its growth is 107%.

Q: And the growth [6]?
A: Its growth is 92.7%.

Q: And the growth [7]?
A: The growth was 97.9%.

Q: And the growth [8]?
A: Its growth is 97.2%.

Q: What about the growth [9] of the same compound?
A: Its growth is 108%.

Q: What about the growth [20] of the same compound?
A: Its growth is 105%.

Q: And the growth [10]?
A: Its growth is 107%.

Q: And the growth [11]?
A: Its growth is 103%.

Q: What about the growth [12] of the same compound?
A: Its growth is 86%.

Q: What about the growth [13] of the same compound?
A: Its growth is 102%.

Q: And the growth [14]?
A: Its growth is 101%.

Q: What about the growth [15] of the same compound?
A: Its growth is 108%.

Q: And the growth [16]?
A: Its growth is 105%.

Q: What about the growth [17] of the same compound?
A: Its growth is 96.6%.

Q: And the growth [18]?
A: Its growth is 97.6%.

Q: What about the growth [19] of the same compound?
A: Its growth is 107%.

Q: What does the source list for `CCC(=O)Nc1ccc(-c2nc(-c3cccc(OC)c3)c(-c3ccnc(Br)c3)[nH]2)cc1`?
A: growth [1]: 70.6%; growth [2]: 24.1%; growth [3]: 69.4%; growth [4]: 71.8%; growth [5]: -22.8% (active); growth [6]: 75.8%; growth [7]: 16.1%; growth [8]: 51.1%; growth [9]: 74.4%; growth [10]: 21.5%; growth [11]: 54.7%; growth [12]: 15.9%; growth [13]: 67.8%; growth [14]: 53.4%; growth [15]: 39.4%; growth [16]: 47.8%; growth [17]: 48.8%; growth [18]: 43.3%; growth [19]: 66%

Q: For `O=C(N=c1oc2ccccc2cc1-c1cc2ccccc2[nH]1)Nc1ccc(Cl)cc1`, which growth [1] is on record?
A: The growth was 99.2%.

Q: And the growth [2]?
A: The growth was 88.8%.

Q: And the growth [3]?
A: The growth was 99.2%.

Q: And the growth [4]?
A: Its growth is 79.5%.

Q: What about the growth [5] of the same compound?
A: Its growth is 116%.

Q: What about the growth [6] of the same compound?
A: The growth was 99.3%.

Q: What about the growth [7] of the same compound?
A: The growth was 111%.

Q: What about the growth [8] of the same compound?
A: Its growth is 90.6%.

Q: And the growth [9]?
A: The growth was 108%.

Q: And the growth [10]?
A: Its growth is 107%.

Q: What about the growth [11] of the same compound?
A: The growth was 99.8%.

Q: And the growth [12]?
A: The growth was 78.3%.

Q: And the growth [13]?
A: Its growth is 97.3%.

Q: What about the growth [14] of the same compound?
A: Its growth is 104%.

Q: And the growth [15]?
A: Its growth is 86.8%.

Q: And the growth [16]?
A: Its growth is 99.6%.

Q: What about the growth [17] of the same compound?
A: The growth was 83%.

Q: What about the growth [18] of the same compound?
A: The growth was 94.2%.

Q: What about the growth [19] of the same compound?
A: Its growth is 100%.

Q: What does the source list for `CCCCNC(=O)Oc1ccc(/C(=C(\C)c2ccc(Cl)cc2)c2ccc(OCCN(CC)CC)cc2)cc1`?
A: growth [1]: 81.7%; growth [2]: 8.22% (active); growth [3]: 65.1%; growth [4]: 70.2%; growth [5]: 79.4%; growth [6]: 65.5%; growth [7]: 85.2%; growth [8]: 71.7%; growth [9]: -1.69% (active); growth [10]: 19.5%; growth [11]: -10.2% (active); growth [12]: 64.9%; growth [13]: 86%; growth [14]: 50.7%; growth [15]: 60.9%; growth [16]: 78.4%; growth [17]: 74.6%; growth [18]: 71.5%; growth [19]: 74.9%

Q: `CCOC(=O)Nc1ccc(-c2nc(-c3cccc(OCCN4CCOCC4)c3)c(-c3ccnc(Br)c3)[nH]2)cc1` was tested. Which growth [1] did it give?
A: Its growth is 67.2%.

Q: And the growth [2]?
A: Its growth is 1.64% (active).

Q: And the growth [3]?
A: Its growth is 40.3%.

Q: What about the growth [4] of the same compound?
A: Its growth is 46.2%.

Q: What about the growth [5] of the same compound?
A: The growth was -25.9% (active).

Q: And the growth [6]?
A: Its growth is 62.3%.

Q: And the growth [7]?
A: The growth was -53.9% (active).

Q: And the growth [8]?
A: The growth was 23.4%.

Q: What about the growth [9] of the same compound?
A: The growth was 60%.

Q: And the growth [10]?
A: Its growth is 11%.

Q: And the growth [11]?
A: The growth was 8.48% (active).

Q: What about the growth [12] of the same compound?
A: Its growth is 3.74% (active).

Q: What about the growth [13] of the same compound?
A: The growth was 50.6%.

Q: And the growth [14]?
A: The growth was 26.5%.

Q: What about the growth [15] of the same compound?
A: The growth was 26.2%.

Q: What about the growth [16] of the same compound?
A: Its growth is 38.1%.

Q: And the growth [17]?
A: The growth was 32.9%.

Q: And the growth [18]?
A: The growth was 14.1%.

Q: And the growth [19]?
A: Its growth is 30.6%.
